Holding throughout (set-up): scale not given: direction of the effect not stated beside the values
Experiment [1] concerns the target Protein translocase subunit SecA (Escherichia coli (strain K12)) (UniProt P10408). Description: Assay to Identify E. coli SecA ATPase Inhibitors. It is filed as functional. The settings on record: 30 µM.
Experiment [2] addresses T1, Ubiquitin-activating enzyme e1, putative (Leishmania donovani (strain BPK282A1)) (UniProt E9BSI1).
T1 sequence (whole entry): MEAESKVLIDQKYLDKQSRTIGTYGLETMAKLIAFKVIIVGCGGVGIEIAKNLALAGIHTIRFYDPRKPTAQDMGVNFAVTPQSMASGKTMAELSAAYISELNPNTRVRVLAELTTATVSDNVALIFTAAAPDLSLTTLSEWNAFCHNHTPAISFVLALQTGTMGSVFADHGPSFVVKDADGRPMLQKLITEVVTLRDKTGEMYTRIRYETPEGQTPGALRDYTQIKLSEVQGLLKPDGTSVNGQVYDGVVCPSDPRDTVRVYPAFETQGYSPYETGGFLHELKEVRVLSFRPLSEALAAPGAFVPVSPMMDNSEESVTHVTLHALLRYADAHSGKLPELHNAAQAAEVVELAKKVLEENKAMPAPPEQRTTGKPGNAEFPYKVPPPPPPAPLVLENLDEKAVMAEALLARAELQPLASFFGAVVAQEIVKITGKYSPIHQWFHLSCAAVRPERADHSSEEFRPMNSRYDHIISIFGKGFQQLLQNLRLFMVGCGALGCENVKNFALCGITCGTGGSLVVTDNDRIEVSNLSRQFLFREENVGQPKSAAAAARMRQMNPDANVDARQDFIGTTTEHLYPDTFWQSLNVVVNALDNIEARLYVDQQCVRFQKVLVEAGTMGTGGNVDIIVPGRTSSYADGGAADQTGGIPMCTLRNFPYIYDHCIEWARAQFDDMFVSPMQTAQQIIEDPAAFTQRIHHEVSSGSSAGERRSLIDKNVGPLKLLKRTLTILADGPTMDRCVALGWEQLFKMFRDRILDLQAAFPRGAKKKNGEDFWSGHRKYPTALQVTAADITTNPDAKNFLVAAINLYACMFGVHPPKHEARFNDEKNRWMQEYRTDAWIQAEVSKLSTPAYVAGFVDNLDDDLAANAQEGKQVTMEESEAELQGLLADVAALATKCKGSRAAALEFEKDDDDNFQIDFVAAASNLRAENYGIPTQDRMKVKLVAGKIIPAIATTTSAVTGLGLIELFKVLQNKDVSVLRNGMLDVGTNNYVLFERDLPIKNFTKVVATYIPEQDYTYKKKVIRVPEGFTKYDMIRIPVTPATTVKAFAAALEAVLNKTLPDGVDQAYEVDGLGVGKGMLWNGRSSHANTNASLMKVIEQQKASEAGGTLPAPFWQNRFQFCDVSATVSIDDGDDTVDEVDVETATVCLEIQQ
Kind of experiment: Leishmania donovani Ubiquitin Activating Enzyme (LdE1). It is filed as functional. The settings on record: 30 µM.

In experiment [3] the target is AMP-activated protein kinase, AMPK (Homo sapiens) (UniProt P54646+O43741+P54619+Q9UGJ0+Q9Y478+Q13131+Q9UGI9). Description: AMP-dependent Kinase enzyme assay. An in vitro enzyme assay that detects ADP turnover that is directly proportional to AMPK activity. This uses naive AMPK that is activated during the assay with MK-8722. It counts as functional. The settings on record: 30 µM.

The target in experiment [4] is Sialic acid-binding Ig-like lectin 9 (Homo sapiens) (UniProt Q9Y336). Description: Hs-Siglec9 ALPHAscreen SOP 20170721. The following applies: 10 µM.
Sequence of Sialic acid-binding Ig-like lectin 9 (Homo sapiens) (Q9Y336 whole entry): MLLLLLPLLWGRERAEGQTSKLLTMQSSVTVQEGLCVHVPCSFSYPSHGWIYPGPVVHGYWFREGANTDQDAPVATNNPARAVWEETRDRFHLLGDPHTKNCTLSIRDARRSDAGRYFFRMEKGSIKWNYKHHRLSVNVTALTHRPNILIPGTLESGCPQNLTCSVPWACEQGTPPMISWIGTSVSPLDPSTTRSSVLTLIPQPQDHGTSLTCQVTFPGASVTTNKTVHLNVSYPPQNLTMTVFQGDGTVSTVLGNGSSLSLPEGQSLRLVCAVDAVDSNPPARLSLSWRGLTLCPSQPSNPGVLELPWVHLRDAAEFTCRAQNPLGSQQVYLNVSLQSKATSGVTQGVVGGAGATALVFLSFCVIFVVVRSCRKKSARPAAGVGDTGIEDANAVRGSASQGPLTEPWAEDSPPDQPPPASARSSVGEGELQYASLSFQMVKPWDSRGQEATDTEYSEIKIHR
Experiment [5] concerns Trypanosoma cruzi. Kind of experiment: Trypanosoma cruzi phosphomannomutase and mannose-1-phosphate guanylyltransferase assay. It counts as functional. The settings on record: 10 µM.
Experiment [6] deals with T2, Arginase-2, mitochondrial (Homo sapiens) (UniProt P78540).
T2 sequence (whole entry): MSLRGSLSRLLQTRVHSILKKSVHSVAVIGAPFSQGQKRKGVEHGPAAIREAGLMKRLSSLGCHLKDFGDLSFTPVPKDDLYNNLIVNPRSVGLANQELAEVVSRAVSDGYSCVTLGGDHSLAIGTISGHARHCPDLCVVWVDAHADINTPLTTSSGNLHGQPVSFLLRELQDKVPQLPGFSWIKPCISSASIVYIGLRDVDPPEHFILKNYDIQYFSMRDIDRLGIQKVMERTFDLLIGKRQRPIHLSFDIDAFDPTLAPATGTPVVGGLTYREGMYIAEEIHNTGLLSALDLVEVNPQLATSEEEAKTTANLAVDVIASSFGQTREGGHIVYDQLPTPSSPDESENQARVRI
Description: in vitro enzyme assay to detect the production of urea directly proportional to the activity of Arginase II. Also: in the data most compounds retested in dose-response had high values. It is filed as functional. The settings on record: 33.3 µM.

Experiment [7] has as its target T3, Proteasome subunit beta (Trypanosoma cruzi) (UniProt O96673).
T3 sequence (whole entry): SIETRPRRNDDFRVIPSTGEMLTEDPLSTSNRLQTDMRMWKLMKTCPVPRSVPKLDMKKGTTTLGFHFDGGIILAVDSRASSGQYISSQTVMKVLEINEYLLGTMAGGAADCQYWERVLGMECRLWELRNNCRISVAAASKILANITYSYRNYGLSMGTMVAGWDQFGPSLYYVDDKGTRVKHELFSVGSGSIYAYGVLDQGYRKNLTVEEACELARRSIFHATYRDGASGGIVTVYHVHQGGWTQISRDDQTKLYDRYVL
Kind of experiment: Trypanosoma cruzi proteasome chymotrypsin-like activity (TcProtChymo) assay. Also: in the data most compounds retested in dose-response had high values. The following applies: 9.37 µM. It counts as functional.

The species named for experiment [8] is Homo sapiens. Description: To identify inhibition of the IFN signalling (Jak-Stat) pathway via expression of an eGFP reporter gene under the control of an IFN-stimulated response element (ISRE) containing MxA promoter. It counts as functional. The following applies: 30 µM.
In experiment [9] the target is T4, Tyrosyl-tRNA synthetase, putative (Trypanosoma cruzi (strain CL Brener)) (UniProt Q4DSP6).
T4 sequence (whole entry): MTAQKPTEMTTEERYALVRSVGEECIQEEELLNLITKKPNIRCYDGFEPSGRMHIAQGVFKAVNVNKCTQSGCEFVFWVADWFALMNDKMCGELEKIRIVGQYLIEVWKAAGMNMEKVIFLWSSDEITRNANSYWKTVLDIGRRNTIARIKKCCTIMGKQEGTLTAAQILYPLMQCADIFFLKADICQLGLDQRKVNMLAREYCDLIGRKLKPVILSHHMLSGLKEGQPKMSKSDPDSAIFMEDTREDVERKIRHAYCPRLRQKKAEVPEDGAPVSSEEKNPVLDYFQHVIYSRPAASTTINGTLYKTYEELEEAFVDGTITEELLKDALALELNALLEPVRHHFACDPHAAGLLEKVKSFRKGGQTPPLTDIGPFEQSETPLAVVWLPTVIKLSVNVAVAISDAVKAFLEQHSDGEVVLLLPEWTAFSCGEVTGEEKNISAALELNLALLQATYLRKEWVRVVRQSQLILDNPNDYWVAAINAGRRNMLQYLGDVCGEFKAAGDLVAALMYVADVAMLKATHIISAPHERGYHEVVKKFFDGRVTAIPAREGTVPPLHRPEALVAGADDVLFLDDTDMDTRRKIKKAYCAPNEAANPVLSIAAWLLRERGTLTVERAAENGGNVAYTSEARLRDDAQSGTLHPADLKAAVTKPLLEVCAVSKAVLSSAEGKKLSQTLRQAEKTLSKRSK
Description: Trypanosoma cruzi tyrosyl tRNA synthetase (TcYRS) _High Tyrosine SOP. Also: in the data most compounds retested in dose-response had high values. The settings on record: 30 µM. It is filed as functional.

Experiment [10] has as its target T4, Tyrosyl-tRNA synthetase, putative (Trypanosoma cruzi (strain CL Brener)). Description: Trypanosoma cruzi tyrosyl tRNA synthetase (TcYRS) SOP. It counts as functional. The settings on record: 30 µM.
In experiment [11] the target is Chromo domain-containing protein 1 (Saccharomyces cerevisiae (strain ATCC 204508 / S288c) (Baker's yeast)) (UniProt P32657). Description: ScCHD-1 Enzyme Inhibition Assay. Also: in the data most compounds retested in dose-response had high values. It counts as functional. The settings on record: 30 µM.
Sequence of Chromo domain-containing protein 1 (Saccharomyces cerevisiae (strain ATCC 204508 / S288c) (Baker's yeast)) (P32657 whole entry, the tested form may be a part): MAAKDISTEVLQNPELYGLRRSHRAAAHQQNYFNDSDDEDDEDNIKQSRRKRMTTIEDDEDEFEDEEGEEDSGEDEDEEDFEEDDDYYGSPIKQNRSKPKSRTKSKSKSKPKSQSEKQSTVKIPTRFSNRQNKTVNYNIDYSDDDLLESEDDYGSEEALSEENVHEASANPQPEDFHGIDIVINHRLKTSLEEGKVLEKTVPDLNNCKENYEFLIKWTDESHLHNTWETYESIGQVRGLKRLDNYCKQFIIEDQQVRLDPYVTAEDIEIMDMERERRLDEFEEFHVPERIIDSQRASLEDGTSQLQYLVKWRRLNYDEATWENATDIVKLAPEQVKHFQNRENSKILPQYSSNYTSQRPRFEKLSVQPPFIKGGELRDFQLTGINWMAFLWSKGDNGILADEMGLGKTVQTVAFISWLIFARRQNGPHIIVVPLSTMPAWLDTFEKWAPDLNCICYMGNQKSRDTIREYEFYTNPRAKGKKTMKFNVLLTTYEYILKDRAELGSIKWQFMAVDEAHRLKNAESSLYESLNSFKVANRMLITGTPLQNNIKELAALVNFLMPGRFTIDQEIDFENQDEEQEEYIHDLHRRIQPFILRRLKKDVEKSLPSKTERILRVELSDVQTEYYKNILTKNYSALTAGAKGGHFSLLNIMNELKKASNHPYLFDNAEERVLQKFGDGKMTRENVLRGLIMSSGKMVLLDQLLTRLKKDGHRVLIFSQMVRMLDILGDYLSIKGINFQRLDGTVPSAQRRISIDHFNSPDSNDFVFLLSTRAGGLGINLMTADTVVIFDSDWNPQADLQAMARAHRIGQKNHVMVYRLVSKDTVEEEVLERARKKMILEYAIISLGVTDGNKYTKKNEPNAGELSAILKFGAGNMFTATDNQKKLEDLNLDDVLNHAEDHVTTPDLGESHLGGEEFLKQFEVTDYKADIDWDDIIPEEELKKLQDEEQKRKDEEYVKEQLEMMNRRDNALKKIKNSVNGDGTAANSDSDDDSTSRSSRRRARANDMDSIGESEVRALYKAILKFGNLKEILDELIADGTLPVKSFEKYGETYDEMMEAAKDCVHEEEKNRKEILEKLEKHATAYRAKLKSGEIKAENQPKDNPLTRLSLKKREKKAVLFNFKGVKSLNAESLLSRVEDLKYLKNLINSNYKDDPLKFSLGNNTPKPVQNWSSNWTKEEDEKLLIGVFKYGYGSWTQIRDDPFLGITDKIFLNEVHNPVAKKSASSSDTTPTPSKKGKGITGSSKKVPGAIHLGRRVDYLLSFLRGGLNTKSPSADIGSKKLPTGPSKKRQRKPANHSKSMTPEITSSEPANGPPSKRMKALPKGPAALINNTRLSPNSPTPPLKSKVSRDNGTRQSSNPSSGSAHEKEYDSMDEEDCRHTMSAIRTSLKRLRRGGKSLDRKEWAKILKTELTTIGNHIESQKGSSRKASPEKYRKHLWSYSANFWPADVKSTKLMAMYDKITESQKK

Among the data in ChEMBL document CHEMBL3988442, “University of Dundee, Small-Polar-MMV Screening Library” (2021) are Percent Effect values, retold here.

Structures are written as SMILES. For some of these results: Results with a measured potency or affinity are listed apart.

Sequence of Protein translocase subunit SecA (Escherichia coli (strain K12)) (P10408 whole entry): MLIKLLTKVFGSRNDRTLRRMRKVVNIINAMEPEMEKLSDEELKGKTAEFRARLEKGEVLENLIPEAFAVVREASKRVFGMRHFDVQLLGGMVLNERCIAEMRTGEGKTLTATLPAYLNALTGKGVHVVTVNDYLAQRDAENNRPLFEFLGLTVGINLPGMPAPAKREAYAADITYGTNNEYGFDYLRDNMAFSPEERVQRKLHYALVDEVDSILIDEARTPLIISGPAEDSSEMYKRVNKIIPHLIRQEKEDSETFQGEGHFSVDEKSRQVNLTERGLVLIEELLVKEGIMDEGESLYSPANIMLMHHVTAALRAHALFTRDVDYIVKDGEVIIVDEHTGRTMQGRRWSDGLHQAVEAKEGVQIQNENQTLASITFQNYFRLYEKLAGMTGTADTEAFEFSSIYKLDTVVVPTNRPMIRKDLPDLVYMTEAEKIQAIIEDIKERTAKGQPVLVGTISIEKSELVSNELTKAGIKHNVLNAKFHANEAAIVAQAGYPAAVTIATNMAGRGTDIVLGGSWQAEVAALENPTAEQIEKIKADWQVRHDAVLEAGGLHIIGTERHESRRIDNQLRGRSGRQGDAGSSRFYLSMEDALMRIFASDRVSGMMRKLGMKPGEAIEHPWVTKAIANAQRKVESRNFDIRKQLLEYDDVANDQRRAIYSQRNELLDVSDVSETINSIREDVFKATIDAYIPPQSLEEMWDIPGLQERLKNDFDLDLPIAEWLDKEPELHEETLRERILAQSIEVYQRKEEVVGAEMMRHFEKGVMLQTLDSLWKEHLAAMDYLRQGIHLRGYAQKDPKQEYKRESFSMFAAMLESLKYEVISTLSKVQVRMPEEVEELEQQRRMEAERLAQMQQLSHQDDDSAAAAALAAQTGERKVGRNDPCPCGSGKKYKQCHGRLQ

For `N#CCSCCCN1CCCN(C(=O)c2ccccc2)CC1`, the Percent Effect in [1] is -1.53%; in [2], -5.48%; in experiment [3], 0.11%; in experiment [4], 1.74%; in experiment [5], -4.17%; in experiment [6], 3.19%. The Percent Effect was 1.63% in experiment [7]; 14.4% in experiment [8]; 1.04% in experiment [9]; 3.7% in [10]; 6.49% in experiment [11].

As for `Cc1cc(-c2cnc(NCc3cccnc3)nc2C(C)(C)C)on1`, the Percent Effect in experiment [1] was -1.82%; in [2], 0%; in experiment [3], 24.3%; in experiment [4], 4.38%; in experiment [5], -3.74%; in experiment [6], -0.699%. The Percent Effect is 8.37% in [7]; 43.3% in experiment [8]; 6.38% in [9]; 6.41% in experiment [10]; -0.51% in experiment [11].

Turning to `Cc1noc([C@@H]2CC[C@@H]3[C@@H](CCN3S(=O)(=O)c3cccnc3)O2)n1`, the Percent Effect in experiment [1] was -1.26%; in experiment [2] it was 5.41%; in experiment [3], 9.76%; in [4], -4.15%; in experiment [5], -3.12%; in [6], 1.67%. The Percent Effect in experiment [7] was 9.89%; in experiment [8] it was 3.62%; in [9], 6.93%; in experiment [10], 13.4%; in [11], 3.12%.

For `COCCN1C[C@H]2CC[C@@]3(N=C(C)N(CC4CC4)C3=O)[C@H]2C1`, the Percent Effect was -4.99% in experiment [1]; 5.41% in experiment [2]; 1.81% in [3]; -4.12% in [4]; -0.391% in experiment [5]; -0.417% in experiment [6]. Also, the Percent Effect in experiment [7] came to 8.71%; in experiment [8], 7.83%; in [9] it was 6.93%; in experiment [10], 8.54%; in [11], 1.06%.

Consider `O=C(NCC1CC1)c1nc(COc2ccc3c(c2)OCO3)no1`, for which the Percent Effect is 0.685% in [1]; 4% in [2]; 1.6% in experiment [3]; -3.59% in experiment [4]; -7.07% in [5]; -5.46% in experiment [6]. Also, the Percent Effect in experiment [7] was 15.5%; in experiment [8], 7.56%; in experiment [9], 4.23%; in experiment [10], 2.56%; in [11], -6.83%.

Regarding `FC(F)(F)COCCN1CCCC(c2noc(C3CC3)n2)C1` (stereo unspecified), the Percent Effect in experiment [1] was -2.95%; in experiment [2], 5.33%; in experiment [3], -7.13%; in experiment [4], 6.38%; in experiment [5], 7.3%; in experiment [6] it was -0.521%. Also, the Percent Effect in [7] worked out at 16.7%; in experiment [8], 16.5%; in experiment [9] it was 3.83%; in [10], 11.1%; in [11], 101%.

Take `Cc1ccn(-c2ccccc2NCc2ncc[nH]2)n1`: the Percent Effect in experiment [1] is -7.12%; in experiment [2] it was 8.22%; in [3] it was -9.03%; in experiment [4] it was -1.61%; in experiment [5], 0.783%; in experiment [6] it was 3.18%. The Percent Effect in [7] is 9.41%; in experiment [8], -4.65%; in [9], 4.3%; in [10] it was 10%; in experiment [11], -3.33%.

For `O=C(CCNc1ncccn1)NCCc1ccn(-c2ccccc2)n1`, the Percent Effect is -3.96% in experiment [1]; 21.5% in [2]; -1.83% in experiment [3]; -7.45% in experiment [4]; 4.82% in experiment [5]; 0.215% in [6]. Besides, the Percent Effect is 15.4% in experiment [7]; -2.32% in experiment [8]; 6.25% in experiment [9]; 20.2% in [10]; -24.6% in [11].

`CC(C)c1nn(C)c(N(C)C)c1CNCc1ccccc1CN(C)C`: the Percent Effect in experiment [1] was -0.693%; in experiment [2], 10.5%; in experiment [3], -8.08%; in experiment [4], 13%; in [5], 1.13%; in [6], -5.36%. The Percent Effect in experiment [7] is 7.85%; in experiment [8], -8.54%; in experiment [9] it was 0.49%; in experiment [10], 7.32%; in experiment [11], -12.6%.

As for `COc1ccc(CN2CCn3c(CNS(C)(=O)=O)nnc3C2)cc1`, the Percent Effect is -9.41% in [1]; 5.41% in experiment [2]; -37.8% in experiment [3]; -5.71% in experiment [4]; -16.5% in experiment [5]; -3.5% in [6]. Besides, the Percent Effect in [7] was determined as 2.77%; in experiment [8], 14.7%; in experiment [9], 0%; in experiment [10] it was 5.13%; in [11], 1%.

For `CCN(CC(=O)NC(C)C)S(=O)(=O)N1CCC(C)C1` (stereo unspecified), the Percent Effect is -2.1% in experiment [1]; 0% in experiment [2]; -2.33% in experiment [3]; -4.69% in [4]; 2.05% in experiment [5]; 1.24% in experiment [6]. Also, the Percent Effect in [7] is 5.24%; in experiment [8] it was -14.3%; in experiment [9], 1.07%; in experiment [10] it was 6.17%; in experiment [11], -6.4%.
